{
  "source": "PubChem BioAssay AID1053126",
  "about": "(Broad Institute, 2014)",
  "note": "Measured potencies and affinities stand elsewhere. Active and inactive are the calls of the source.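 Rule for the calls: active = cell killing with a fitted half-effect concentration at or below twice the top valid dose; inconclusive = flat curve with 30 to 70 percent drop, or poor fit; inactive = the rest.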",
  "data": [
    {"assay": "HEK293T cell cytotoxicity, dose response, cytotoxicity control, ATP luminescence, cherry-pick, set 6 (AID 1053126)", "conditions": "HEK293T viability, CellTiter-Glo ATP luminescence, 72 h; series mostly up to 26 µM", "values": [
      {"molecule": "C=Cc1ccc(Cn2c(C)c(C(=O)NCc3cccc(C)c3)sc2=O)cc1", "outcome": "inactive"},
      {"molecule": "Cc1c(C=O)c2ccccn2c1C(=O)c1cccs1", "outcome": "inactive"},
      {"molecule": "Cc1c(O)ccc2cc(S(=O)(=O)c3ccccc3)c(=O)oc12", "outcome": "inactive"},
      {"molecule": "COCCNC(=O)c1cc2c(=O)n3cccc(C)c3nc2n(Cc2ccncc2)c1=N", "outcome": "inactive"},
      {"molecule": "Cc1noc(C)c1S(=O)(=O)N(CC(=O)N1CCCCCC1)c1ccc(C(C)C)cc1", "outcome": "inactive"},
      {"molecule": "Cc1ccc2c(c1)N(C(=O)CCC(=O)NCCCN1CCOCC1)CC(C)O2", "note": "(configuration not stated)", "outcome": "inactive"},
      {"molecule": "CCC(=O)N1C(C(=O)NCc2ccc(OC)cc2)CSC1c1ccc(OC)cc1", "note": "(configuration not stated)", "outcome": "inactive"},
      {"molecule": "CN(C)CCOCCOc1ccc(Cl)c2ccccc12", "outcome": "inactive"},
      {"molecule": "CC1(C)CC(=O)C2=C(C1)OC(N)=C(C#N)[C@@H]2c1ccccc1[N+](=O)[O-]", "outcome": "inactive"},
      {"molecule": "CCCOc1ccc(NC(=O)c2c(-c3ccccc3)noc2C)cc1", "outcome": "inactive"},
      {"molecule": "CCCn1c(=N)c(S(=O)(=O)c2ccccc2)cc2c(=O)n3ccccc3nc21", "outcome": "inactive"},
      {"molecule": "CCCN1CCN(C(=O)c2ccc(CS(=O)c3ccc(Br)cc3)o2)CC1", "note": "(configuration not stated)", "outcome": "inactive"},
      {"molecule": "CCCCN(CCCC)CC(O)Cn1c2ccccc2c(=O)c2ccccc21", "note": "(configuration not stated)", "outcome": "inactive"},
      {"molecule": "CCOc1ccc2nc(NCCCNS(=O)(=O)c3ccc(C)cc3)c(C#N)cc2c1", "outcome": "inactive"},
      {"molecule": "O=C(Nc1ccc2c(c1)OCCO2)c1ccc(NC(=O)C2CCCO2)cc1", "note": "(configuration not stated)", "outcome": "inactive"},
      {"molecule": "Cc1ccc(S(=O)(=O)CCC(=O)OCC(=O)Nc2cccc(S(=O)(=O)N3CCCCC3)c2)cc1", "outcome": "inactive"},
      {"molecule": "CCNc1nc2nc3ccc(C)cn3c(=O)c2cc1C(=O)NCC1CCCO1", "note": "(configuration not stated)", "outcome": "inactive"},
      {"molecule": "O=c1c2ccccc2n(CC(O)CN2CCCCC2)c2ccccc12", "note": "(configuration not stated)", "outcome": "inactive"},
      {"molecule": "Cc1ccc(S(=O)(=O)Nc2ccc(Nc3ccccc3)cc2)cc1", "outcome": "inactive"},
      {"molecule": "CC(C)c1ccc(/C=C2\\Oc3c(ccc(O)c3CN3CCN(C)CC3)C2=O)cc1", "outcome": "inactive"},
      {"molecule": "COc1cc(C(c2c(C(=O)O)[nH]c3ccccc23)c2c(C(=O)O)[nH]c3ccccc23)ccc1OCc1ccccc1", "outcome": "inactive"},
      {"molecule": "CN(C)/C=C/C(=O)c1c(F)cccc1F", "outcome": "inactive"},
      {"molecule": "CCCN1CCc2c(sc(NC(=O)C3CCN(S(=O)(=O)c4cccs4)CC3)c2C(N)=O)C1", "outcome": "inactive"},
      {"molecule": "CCc1cccc(OC2OC(CO)C(O)C(O)C2NC(C)=O)c1", "note": "(configuration not stated)", "outcome": "inactive"},
      {"molecule": "CSCCC1(C(=O)O)NC(c2ccccc2O)C2C(=O)N(C(C)C)C(=O)C21", "note": "(configuration not stated)", "outcome": "inactive"},
      {"molecule": "Cc1cccn2c(=O)c(/C=C(\\C#N)C(=O)NC3CCS(=O)(=O)C3)c(N3CCC(C(N)=O)CC3)nc12", "note": "(configuration not stated)", "outcome": "inactive"},
      {"molecule": "Cc1ccc(-n2c(C)cc(/C=N/NC(=O)Cn3c4ccccc4c(=O)c4ccccc43)c2C)cc1", "outcome": "inactive"},
      {"molecule": "O=C(Cn1ccc([N+](=O)[O-])n1)N1CCCCCC1", "outcome": "inactive"},
      {"molecule": "NC(=O)c1cc([N+](=O)[O-])ccc1NCc1cccnc1", "outcome": "inactive"},
      {"molecule": "[O-]/[N+](=C/c1ccccc1)c1ccccc1", "outcome": "inactive"},
      {"molecule": "COc1cccc2c(=O)c3c(cnn3C)n(C)c12", "outcome": "inactive"},
      {"molecule": "Cc1ccc(-n2nnnc2CNC(=O)C(=O)c2c[nH]c3ccccc23)cc1C", "outcome": "inactive"},
      {"molecule": "Cc1cc(-n2c(=O)c(C#N)cc3c(=O)n4cccc(C)c4nc32)no1", "outcome": "inactive"},
      {"molecule": "Cc1ccc(S(=O)(=O)c2cc3c(=O)n4ccccc4nc3n(C)c2=N)cc1", "outcome": "inactive"},
      {"molecule": "Nn1c(SCC(=O)N2CCCC2)nnc1-c1cccs1", "outcome": "inactive"},
      {"molecule": "CCOC1=NN(c2ncc(C(F)(F)F)cc2Cl)C(=O)C1", "outcome": "inactive"},
      {"molecule": "CCOC(=O)c1cc2c(=O)n3ccccc3nc2n(CCCOC)c1=NC(=O)c1ccncc1", "outcome": "inactive"}
    ]}
  ]
}
